Test [1] in a line: qHTS assay to identify aromatase inhibitors - cell viability counter screen (AID 743084;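 note: cells stimulated with testosterone during compound exposure; nearly all actives have a fitted effect of over 55% in size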). (qHTS replaces the single test concentration by a dilution series.)
For test [2], the target named is Aryl hydrocarbon receptor (Homo sapiens) (UniProt P35869). Put plainly: qHTS assay to identify small molecule that activate the aryl hydrocarbon receptor (AhR) signaling pathway (AID 743085).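 For activation: HG2L7.5c1 human HepG2 liver cells with stably integrated DRE-driven firefly reporter; series mostly up to about 70 µM.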 Note: nearly all actives have a fitted effect of over 15% in size. Note: potency is the fitted concentration of half-maximal effect. The essentials: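 Luminescence (ONE-Glo) from a dioxin-responsive-element luciferase reporter in HG2L7.5c1 HepG2 cells after 24 hr compound exposure at 37C; viability measured by CellTiter-Fluor fluorescence beforehand.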

Test [3] is described as follows: qHTS assay to identify small molecule that activate the aryl hydrocarbon receptor (AhR) signaling pathway - cell viability counter screen (AID 743086).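 Note: HepG2 liver cells carrying the AhR DRE luciferase reporter; series mostly up to about 70 µM; nearly all actives have a fitted effect of over 45% in size.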 The procedure, abridged:
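HepG2-AhR-luc (HG2L7.5c1) cells, 4000/well, treated 24 h at 37 C with compound; viability measured as CellTiter-Fluor fluorescence after 30 min in the same wells as the luciferase read.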

The target in test [4] is Peroxisome proliferator-activated receptor gamma (Homo sapiens) (UniProt P37231). Put plainly: qHTS assay to identify small molecule agonists of the peroxisome proliferator-activated receptor gamma (PPARg) signaling pathway (AID 743094; active = well fitted activation curve with a large enough effect in the signal ratio in the repeat runs, not every such curve was filed as active; the % refers to the signal ratio). The essentials:
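HEK293H PPARg-bla cells, 5 h settle at 37C/5% CO2; compound (DMSO) 17 h, 37C; B/G FRET substrate 1 h RT; fluorescence intensity read-out. qHTS format.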

For test [5] the target is unchanged. Kind of test: qHTS assay to identify small molecule antagonists of the peroxisome proliferator-activated receptor gamma (PPARg) signaling pathway (AID 743191; calls by dose curve; note: series mostly up to about 63 µM; nearly all actives have a fitted effect of over 30% in size). The essentials: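 GeneBLAzer PPARg UAS-bla HEK293H cells, 5 h post-plating, exposed to compounds 17 h at 37C. LiveBLAzer B/G FRET substrate added for 1 h at room temperature; beta-lactamase reporter read by fluorescence intensity.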

Test [6] in a line: qHTS assay to identify small molecule antagonists of the peroxisome proliferator-activated receptor gamma (PPARg) signaling pathway - cell viability counter screen (AID 743194). Note: nearly all actives have a fitted effect of over 55% in size. Note: potency is the fitted concentration of half-maximal effect. The procedure, abridged: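 Cytotoxicity counter screen in PPARg-bla HEK293H cells, same wells as reporter assay. Compounds plus 50 nM rosiglitazone (final) for 17 h at 37 C, then viability read by CellTiter-Glo luminescence.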

The nature of test [7]: qHTS assay for small molecule agonists of the antioxidant response element (ARE) signaling pathway (AID 743202; active = well fitted activation curve with a large enough effect in the signal ratio in the repeat runs, not every such curve was filed as active; the % refers to the signal ratio; note: potency is the fitted concentration of half-maximal effect). The essentials:
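HepG2 ARE-bla cells; 16 h treatment at 37 C; FRET-based beta-lactamase fluorescence read after 2 h substrate incubation at room temperature.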

Test [8] is described as follows: qHTS assay for small molecule agonists of the antioxidant response element (ARE) signaling pathway - cell viability counter screen (AID 743203; calls by dose curve; note: nearly all actives have a fitted effect of over 55% in size). The essentials: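 Luminescence read-out (CellTiter-Glo, 30 min at room temperature) measured cell viability in the same wells as the ARE beta-lactamase reporter. HepG2 ARE-bla cells were treated with compounds for 16 hrs at 37C/5% CO2.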

A short description of test [9]: qHTS assay for small molecule activators of the heat shock response signaling pathway - cell viability counter screen (AID 743209). Note: nearly all actives have a fitted effect of over 50% in size. The essentials:
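HSE-bla HeLa; 1500 cells/well; overnight 37 C, 5% CO2; compound 5 h 37 C; LiveBLAzer B/G substrate 2.5 h RT; CellTiter-Glo 30 min RT; luminescence.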

Test [10] in a line: qHTS assay for small molecule activators of the heat shock response signaling pathway (AID 743210; active = well fitted activation curve with a large enough effect in the signal ratio in the repeat runs, with a control signal flat, not every such curve was filed as active; the % refers to the signal ratio;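 note: HeLa cells with beta-lactamase reporter driven by heat shock elements; series mostly up to about 63 µM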). The procedure, abridged:
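Following overnight attachment, HSE-bla HeLa cells received test compounds for 5 h at 37 C; beta-lactamase activity was then detected via FRET substrate fluorescence.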

Several values for one entry are separate records, joined by “and”; a condition that tells them apart may be missing. Equal values may be shown once. Inconclusive results are not listed. Where a structure was tested more than once in an assay, its records may differ in their call. Activity calls are given as the source filed them. Unless noted, calls come from the whole dose curve; as a rule, active = well fitted curve in the direction sought with a large enough effect in the repeat runs; inconclusive = weak or mixed curves; inactive = no such curve, though single readings can be large; an effect the other way counts as inactive or inconclusive.

Chain of Aryl hydrocarbon receptor (Homo sapiens) (P35869 whole entry, looked up): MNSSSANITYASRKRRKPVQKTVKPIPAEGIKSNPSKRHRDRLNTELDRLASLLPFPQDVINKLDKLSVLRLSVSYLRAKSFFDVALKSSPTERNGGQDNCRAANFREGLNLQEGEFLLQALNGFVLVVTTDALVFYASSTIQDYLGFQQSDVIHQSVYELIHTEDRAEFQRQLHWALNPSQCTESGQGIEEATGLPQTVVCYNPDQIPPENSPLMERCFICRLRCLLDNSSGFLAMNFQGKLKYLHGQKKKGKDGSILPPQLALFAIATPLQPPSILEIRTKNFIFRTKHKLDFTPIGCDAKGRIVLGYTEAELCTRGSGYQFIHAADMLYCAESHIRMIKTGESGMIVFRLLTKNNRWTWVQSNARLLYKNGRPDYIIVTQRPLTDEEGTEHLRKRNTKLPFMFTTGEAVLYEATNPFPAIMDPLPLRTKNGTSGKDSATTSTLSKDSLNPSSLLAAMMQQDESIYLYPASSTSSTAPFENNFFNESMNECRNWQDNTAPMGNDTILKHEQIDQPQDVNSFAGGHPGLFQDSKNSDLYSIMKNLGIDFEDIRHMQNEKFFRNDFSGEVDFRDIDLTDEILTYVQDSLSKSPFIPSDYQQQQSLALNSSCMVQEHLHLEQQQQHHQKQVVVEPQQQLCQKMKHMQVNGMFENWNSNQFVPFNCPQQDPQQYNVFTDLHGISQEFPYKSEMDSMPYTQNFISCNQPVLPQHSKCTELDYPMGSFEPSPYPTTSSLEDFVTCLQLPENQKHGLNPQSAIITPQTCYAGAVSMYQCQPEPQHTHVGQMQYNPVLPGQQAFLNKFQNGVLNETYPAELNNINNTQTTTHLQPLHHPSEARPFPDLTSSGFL
Chain of Peroxisome proliferator-activated receptor gamma (Homo sapiens) (P37231 whole entry, looked up): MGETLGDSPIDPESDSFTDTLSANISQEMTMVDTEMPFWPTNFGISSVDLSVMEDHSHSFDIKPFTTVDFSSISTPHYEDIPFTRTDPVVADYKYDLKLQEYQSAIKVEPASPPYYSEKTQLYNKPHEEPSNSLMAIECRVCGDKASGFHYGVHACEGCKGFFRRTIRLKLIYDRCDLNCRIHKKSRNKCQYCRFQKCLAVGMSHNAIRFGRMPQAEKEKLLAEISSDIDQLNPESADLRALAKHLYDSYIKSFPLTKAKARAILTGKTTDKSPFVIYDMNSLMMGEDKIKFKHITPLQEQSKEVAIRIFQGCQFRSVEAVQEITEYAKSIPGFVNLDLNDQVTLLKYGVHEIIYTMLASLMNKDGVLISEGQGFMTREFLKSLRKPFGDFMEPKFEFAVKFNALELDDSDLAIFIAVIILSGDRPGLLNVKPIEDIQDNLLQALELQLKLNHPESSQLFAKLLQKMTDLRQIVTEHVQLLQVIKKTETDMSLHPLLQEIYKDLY

On to `CCCCOCCOCCOCCO`, for which the Potency result in test [1], in test [2], in [3], in test [4], in test [5] and in test [6] was “inactive” each time. Also, the Potency result in [7], in [8], in test [9] and in test [10] was “inactive” throughout.

As for `OC1CCCCCCCCCCC1`, the Potency entry in [1], in test [2], in [3], in test [4], in test [5] and in test [6] was “inactive” each time. Moreover, the Potency result in test [7], in test [8], in test [9] and in [10] was “inactive” throughout.

In the case of `CCCCC(CC)COP(=O)(OCC(CC)CCCC)OCC(CC)CCCC` (stereo not drawn), the Potency result in test [1], in test [2], in test [3], in test [4], in [5] and in [6] was “inactive” in each case. Moreover, the Potency result in [7], in [8], in test [9] and in test [10] was “inactive” throughout.

Regarding `Cc1ncc[nH]1`, the Potency entry in test [1], in test [3], in [4], in [5], in [6] and in [7] was “inactive” throughout. The Potency entry in [8], in [9] and in test [10] was “inactive” in each case. The Potency entry in [2] is “inactive and 48.5 µM (active)”.

Take `COc1ccc(OC)c(C(O)CNC(=O)CN)c1` (stereo not drawn): the Potency result in test [1], in [2], in test [3], in [4], in [5] and in test [6] was “inactive” each time. The Potency entry in [7], in [8], in test [9] and in [10] was “inactive” throughout.

For the molecule `CCCCC(CC)COC(=O)c1ccc(N(C)C)cc1` (stereo not drawn), the Potency result in [1], in [3], in test [4], in test [5], in [6] and in test [7] was “inactive” in each case. Also, the Potency entry in test [8], in test [9] and in test [10] was “inactive” throughout. The Potency result in test [2] was “inactive and 27.3 µM (active)”.

`C=CC(C)(CCC=C(C)C)OC(C)=O` (stereo not drawn): the Potency result in test [1], in test [2], in [3], in [4], in test [5] and in [6] was “inactive” throughout. The Potency result in test [7], in test [8], in test [9] and in test [10] was “inactive” throughout.

Turning to `O=Cc1ccccc1O`, the Potency entry in test [1], in test [2], in test [3], in test [4], in test [5] and in test [6] was “inactive” throughout. Besides, the Potency entry in test [7], in test [8] and in test [9] was “inactive” throughout.

`Cc1cccc(C(=O)O)c1`: the Potency entry in test [1], in test [2], in test [3], in [4], in [5] and in test [6] was “inactive” each time. Besides, the Potency entry in test [7], in [8], in test [9] and in test [10] was “inactive” throughout.

Consider `CCC(C)c1ccccc1O` (stereo not drawn), for which the Potency entry in test [1], in [2], in test [3], in [4], in test [5] and in [6] was “inactive” each time. In addition, the Potency entry in [7], in test [8], in test [9] and in [10] was “inactive” in each case.

For `O=S(=O)(O)c1ccc(O)cc1`, the Potency result in test [1], in test [2], in test [3], in [4], in test [5] and in test [6] was “inactive” throughout. For the same molecule, the Potency result in test [7], in test [8], in test [9] and in test [10] was “inactive” throughout.

As to `Cc1cccc([N+](=O)[O-])c1C`, the Potency result in [1], in [2], in [3], in [4], in [5] and in [6] was “inactive” in each case. Moreover, the Potency result in test [7], in [8], in test [9] and in test [10] was “inactive” throughout.

`O=C(c1ccccc1)c1ccc(O)cc1O`: the Potency result in test [1], in test [2], in test [3], in test [4], in test [5] and in [6] was “inactive” each time. Further, the Potency result in test [8], in test [9] and in [10] was “inactive” each time. Moreover, the Potency in [7] was 30.6 µM (active).

Turning to `CC(C(=O)O)c1cccc(C(=O)c2ccccc2)c1` (stereo not drawn), the Potency result in test [1], in test [2], in [3], in [4], in test [5] and in [6] was “inactive” in each case. In addition, the Potency result in test [7], in test [8], in test [9] and in test [10] was “inactive” each time.

As to `CC(CCC(=O)O)(c1ccc(O)cc1)c1ccc(O)cc1`, the Potency entry in test [1], in [2], in [3], in test [4], in [5] and in test [6] was “inactive” in each case. Besides, the Potency entry in [7], in test [8], in [9] and in [10] was “inactive” each time.

In the case of `CC1=CCC(C(C)(C)O)CC1` (stereo not drawn), the Potency entry in [1], in [2], in [3], in test [4], in test [5] and in test [6] was “inactive” each time. Moreover, the Potency entry in [7], in test [8], in test [9] and in [10] was “inactive” throughout.

In the case of `CC(C)OC=O`, the Potency result in test [1], in [2], in [3], in [4], in test [5] and in [6] was “inactive” throughout. Further, the Potency entry in test [7], in test [8], in [9] and in test [10] was “inactive” in each case.

In the case of `C#C[C@]1(O)CC[C@H]2[C@@H]3CCC4=Cc5oncc5C[C@]4(C)[C@H]3CC[C@@]21C`, the Potency entry in test [1], in test [2], in test [3], in [4] and in test [10] was “inactive” in each case. For the same molecule, the Potency in test [6] was 54.9 µM (active).

Regarding `CN1C(C(=O)Nc2ccccn2)=C(O)c2ccccc2S1(=O)=O`, the Potency result in test [1], in [3], in [4], in test [5], in test [6] and in [7] was “inactive” each time. Moreover, the Potency result in test [8], in test [9] and in test [10] was “inactive” in each case. Further, in test [2], the Potency entry was “inactive and 24.6 µM (active)”.

Consider `Nc1ncnc2nc[nH]c12`, for which the Potency result in test [1], in [2], in [3], in test [4], in test [6] and in [7] was “inactive” throughout. The Potency entry in test [9] and in test [10] was “inactive” in each case.

Consider `C=C(C)C(=O)OCCOC(=O)C(=C)C`, for which the Potency entry in [1], in test [2], in test [3], in test [4], in test [5] and in test [6] was “inactive” throughout. The Potency result in test [7], in test [8], in test [9] and in test [10] was “inactive” in each case.

Take `Cc1ccc(C)c(O)c1C`: the Potency result in [1], in [2], in [3], in test [4], in test [5] and in [6] was “inactive” in each case. Also, the Potency entry in test [7], in test [8], in test [9] and in [10] was “inactive” each time.

With `O=[N+]([O-])c1ccc2c(c1)Cc1ccccc1-2`, the Potency result in [1], in test [3], in test [4], in test [5], in test [6] and in test [8] was “inactive” throughout. The Potency entry in test [9] and in [10] was “inactive” in each case. Further, the Potency result in test [2] is “inactive and 61.1 µM (active)”; in test [7], 61.1 µM (active).

These data come from PubChem BioAssay (Tox21).
